Results reported in PubChem BioAssay AID430 (Sanford-Burnham Center for Chemical Genomics, 2006).
The whole screen tested about 63,000 compounds, of which about 1,100 (1.7%) were called active. Rule as the data show it: active = cytotoxicity above about 50%; inactive = the rest. The list comes from a sample in which actives are over-represented; it also holds similar structures and randomly drawn compounds. Measured potencies and affinities stand elsewhere.

Experiment: cytotoxicity in HPDE-C7 cells, cell-based, fluorescence, HTS (AID 430);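 also: cells exposed to compound for 48 hours before viability readout; 0% = vehicle and 100% = reference cytotoxic drug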
Conditions: HPDE-C7 pancreatic duct cells viability, at 10 µM, active compounds read high

Row | SMILES | cytotoxicity
1 | CCCc1[nH]nc2c1C(c1cc(OC)cc(OC)c1)C(C#N)=C(N)O2 (stereo not drawn) | -4.3% (inactive)
2 | Cc1cc(NC(=O)COC(=O)c2ccc(S(=O)(=O)N3CCCc4ccccc43)cc2)no1 | 58.6% (active)
3 | CCOC(=O)c1cccc(S(=O)(=O)N(CCO)Cc2cc3cc(OC)c(OC)cc3[nH]c2=O)c1 | -19.4% (inactive)
4 | COc1cccc(-c2nc(-c3ccc(NC(=O)c4cccnc4)cc3)no2)c1 | 70.7% (active)
5 | O=C(Cn1nnc(-c2cccc(C(F)(F)F)c2)n1)NC1CCCC1 | 8.5% (inactive)
6 | CCOC(=O)Cc1nnc2c(Nc3ccccc3F)nc3nonc3n12 | 61.6% (active)
7 | COC(=O)Cc1cc(=O)[nH]c(Nc2nc3ccccc3o2)n1 | 7.2% (inactive)
8 | COCCCNC(=O)c1c(N)n(/N=C/c2cccnc2)c2nc3ccccc3nc12 | 33.1% (inactive)
9 | CNC(=O)/C(=N\O)c1ccccc1 | -14.1% (inactive)
10 | COc1cccc(NC(=O)C2CCCN2C(=O)Nc2cccc(F)c2)c1 (stereo not drawn) | 9.8% (inactive)
11 | COc1ccc(/C=N/n2cnnc2SCCO)cc1OC | -14.1% (inactive)
12 | CC1=Nn2c(nnc2-c2n[nH]c3c2CCC3)SC1 | -3.7% (inactive)
13 | Cc1cc(NC(=O)CSc2nnc3c(C)cc4c(C)ccc(C)c4n23)no1 | 64.6% (active)
14 | CCCOc1ccc(S(=O)(=O)NCCN2CCOCC2)c2ccccc12 | -13.1% (inactive)
15 | CCOc1nc2ccccc2nc1NS(=O)(=O)c1ccccc1 | 0.8% (inactive)
16 | Cc1nnc(SCc2ccccc2Cl)n1CC1CCCO1 (stereo not drawn) | -11.9% (inactive)
17 | CCOC(=O)C(C)Oc1cccc2c(=O)n(CC(=O)N3CCN(C(=O)OCC)CC3)ccc12 (stereo not drawn) | -8.4% (inactive)
18 | Cc1c(C(=O)N(Cc2cccs2)C2CCS(=O)(=O)C2)oc2ccccc12 (stereo not drawn) | -22.1% (inactive)
19 | CCCc1[nH]nc2c1C(c1ccccc1OC)C(C#N)=C(N)O2 (stereo not drawn) | 4.9% (inactive)
20 | COc1ccc(C(N)=O)cc1N | -18.1% (inactive)
21 | Cc1cc(C(=O)N2CCN(c3cccc(Cl)c3)CC2)c(C)o1 | 53.3% (active)
22 | CC(C)CCn1nnnc1C(c1ccccc1F)N1CCC(C(N)=O)CC1 (stereo not drawn) | -13.3% (inactive)
23 | O=C(c1cc(S(=O)(=O)N2CCCCC2)c(Cl)cc1N1CCOCC1)N1CCOCC1 | -5.8% (inactive)
24 | COC(=O)c1nc2n(n1)C(c1ccc(OC)c(OC)c1OC)C1=C(CCCC1=O)N2 (stereo not drawn) | 2.9% (inactive)

Row | SMILES | cytotoxicity
25 | COC(=O)c1cc(Cc2ccc(N)c(C(=O)OC)c2)ccc1N | 1.9% (inactive)
26 | O=c1cc(-c2ccccc2)[nH]c2ccccc12 | 60.9% (active)
27 | CCCCOc1ccc(C(=O)N2CCC(C)CC2)cc1 | -20.7% (inactive)
28 | CCOC(=O)c1[nH]c(C)c(C(=O)N2CCN(C(=O)c3ccco3)CC2)c1C | -21.3% (inactive)
29 | CCN(CC)S(=O)(=O)c1ccc(-c2nnc(SCC(=O)c3ccc(OC)cc3)o2)cc1 | -7.3% (inactive)
30 | CCOC(=O)c1[nH]c(C)c(C(=O)N2CCc3ccccc32)c1C | 58.8% (active)
31 | Cc1cc2c(cc(C(=O)OCC(=O)NCc3cccs3)n2C(C)C)o1 | 57.6% (active)
32 | CCN(CC)CCn1c(OC)cc(=O)[nH]c1=O | -2.5% (inactive)
33 | COc1ccc(OC)c(S(=O)(=O)N(C)CC(=O)Nc2ccc3c(c2)OCCO3)c1 | -1.4% (inactive)
34 | COc1ccc(-c2[nH]ncc2-c2cnc(C)s2)c(O)c1 | 6.4% (inactive)
35 | CCOC(=O)CN1C(=O)COc2ccc(Cl)cc21 | -8.8% (inactive)
36 | O=c1nc2n(c3ccccc13)Cc1ccccc1-2 | -1.4% (inactive)
37 | N#Cc1cn(CC(=O)O)c2ccccc12 | -15.5% (inactive)
38 | Cc1c(C(=O)OCCOC(C)C)[nH]c2c1C(=O)CC(C)(C)C2 | -12% (inactive)
39 | CCOC(=O)N1CCN(c2cc(NCCC(=O)O)c3c4c(onc24)-c2ccccc2C3=O)CC1 | 58.8% (active)
40 | CCCc1cc(C(N)=O)c(NC(=O)C2CCCO2)s1 (stereo not drawn) | -5.1% (inactive)
41 | CCCCCn1c(=NC(C)=O)c(C#N)cc2c(=O)n3ccccc3nc21 | 8.8% (inactive)
42 | Cc1c(NC(=O)c2ccc(Br)o2)c(=O)n(-c2ccccc2)n1C | -3.4% (inactive)
43 | C=C(C)COc1ccc(-c2ncncc2Oc2ccc(OC)cc2)c(O)c1 | 1.9% (inactive)
44 | Cc1ccc(C(=O)CSc2nnc(-c3ccco3)n2Cc2ccccc2)cc1 | -16.2% (inactive)
45 | Cc1csc(NC(=O)CSc2nc(C)cs2)n1 | 3.7% (inactive)
46 | CC(=O)c1cccc(NC2c3ccccc3C(=O)N2Cc2ccc3c(c2)OCO3)c1 (stereo not drawn) | 11.4% (inactive)
47 | O=C1c2ccccc2C(=O)N1Cc1ccco1 | -1.5% (inactive)
48 | CC(=O)C1=C(O)C(=O)N(Cc2cccnc2)C1c1ccc(Cl)cc1Cl (stereo not drawn) | -17.4% (inactive)
